Measured values from ChEMBL document CHEMBL1157539, “Thousands of chemical starting points for antimalarial lead identification” (Nature, 2010).
Where “and” joins values, the source holds several entries; their conditions need not be identical. Identical values can stand only once.

Experiments:
Type in all cases: functional
Plasmodium falciparum [1] = test: GSK_TCMDC: Inhibition of Plasmodium falciparum 3D7 in whole red blood cells, using parasite LDH activity as an index of growth. Test compounds present at 2uM
Plasmodium falciparum [2] = test: GSK_TCMDC: Inhibition of Plasmodium falciparum Dd2 in whole red blood cells, using parasite LDH activity as an index of growth. Test compounds present at 2uM
HepG2 = test: GSK_TCMDC: Percent inhibition of human HepG2 cell line. Test compounds present at 10uM.

Row | Compound | Inhibition (Plasmodium falciparum [1]) | Inhibition (Plasmodium falciparum [2]) | Inhibition (HepG2)
1 | CN1CCCc2ccc(NC(=O)c3cc(-c4ccc(Cl)cc4)cs3)cc2C1.O=C(O)C(F)(F)F | 94% | 40% | 35%
2 | O=C(Nc1ccc(Cl)cc1)c1cc(Cl)cc2nc(C(F)(F)F)[nH]c12 | 100% | 100% | 87%
3 | O=C(Cc1c[nH]cn1)Nc1ccc(-c2cccc(-c3nc4cc(F)ccc4[nH]3)c2)cc1 | 100% | 70% | 28%
4 | CC1CC(NCCCNc2cc(=O)c3ccccc3[nH]2)c2c1cc(Cl)c(Cl)c2Cl (stereo unspecified) | 98% | 70% | 1%
5 | OC1CCC(Nc2ccc3ncc(-c4ccc5ccccc5c4)n3n2)CC1 (stereo unspecified) | 95% | 94% | 52%
6 | O=C(NC1CCC(N2CCC(c3nc4ccccc4s3)CC2)CC1)c1cc2ccccc2[nH]1 (stereo unspecified) | 94% | 37% | 23%
7 | O=C(Nc1ccsc1C(=O)NC1CCCCC1)c1ccc(F)cc1 | 86% | 11% | 3%
8 | O=C(NCC1CCN(Cc2ccc3c(c2)OCCO3)C1)c1cc(-c2cccc(C(F)(F)F)c2)cs1.O=C(O)C(F)(F)F (stereo unspecified) | 100% | 1% | 31%
9 | Cc1cc(N[C@@H](Cc2ccccc2)C(=O)NCc2cccs2)nc(NCCc2ccc(F)cc2)n1.O=C(O)C(F)(F)F | 100% | 83% | 3%
10 | CN(C)c1ccc(-c2ccc(C(=O)NC3CCN(Cc4ccc(F)cc4)CC3)s2)cc1.O=C(O)C(F)(F)F | 87% | 19% | 34%
11 | CC(=O)N1N=C(c2ccc(F)cc2)Sc2c1nc(-c1ccccc1)n2C(C)=O | 99% | 67% | 0%
12 | Cc1cccc2nc(-c3cccc(-c4cccc(CNC(C)C)c4)c3)[nH]c12.O=C(O)C(F)(F)F | 100% | 98% | 29%
13 | COc1ccc2[nH]ccc(=NN=Cc3ccccc3F)c2c1 | 100% | 98% | 23%
14 | CC(NC(=O)NC1CCC(CCN2CCCc3ccccc32)CC1)c1cccc2ccccc12.O=C(O)C(F)(F)F (stereo unspecified) | 90% | 83% | 0%
15 | Cc1cc(Nc2cccc(C(F)(F)F)c2)nc(Nc2cccc(C(F)(F)F)c2)n1 | 100% | 73% | 0%
16 | NC(=O)c1ccsc1NC(=O)CNC(c1ccccc1)c1ccccc1 | 88% | 37% | 8%
17 | COc1c(CNCCCCCCNCc2c(OC)c(OC)c3ccccc3c2OC)c(OC)c2ccccc2c1OC.CS(=O)(=O)O | 96% | 98% | 100%
18 | Cc1cccc2nc(-c3cccc(-c4ccc(NC(=O)Nc5ccc(F)c(F)c5F)cc4)c3)[nH]c12 | 100% | 100% | 61%
19 | CS(=O)(=O)NCCCNCc1cccc(-c2ccc(-c3nc4cc(C(F)(F)F)ccc4[nH]3)s2)c1.O=C(O)C(F)(F)F | 100% | 51% | 11%
20 | Fc1ccc2[nH]c(-c3cccc(-c4ccc(CN5CCCCC5)cc4)c3)nc2c1.O=C(O)C(F)(F)F | 99% | 97% | 46%
21 | CCCN(Cc1nnc(-c2cccs2)o1)C(=O)CSc1nnnn1-c1ccc(C)c(C)c1 | 96% | 80% | 0%

Row | Compound | Inhibition (Plasmodium falciparum [1]) | Inhibition (Plasmodium falciparum [2]) | Inhibition (HepG2)
22 | O=C(O)C(F)(F)F.c1ccc2[nH]c(-c3ccc(-c4ccc(CN5CCN(CCN6CCOCC6)CC5)cc4)cc3)nc2c1 | 98% | 99% | 43%
23 | COc1cc2nccc(Nc3cc(C)cc(O)c3)c2cc1OC.Cl | 97% | 0% | 0%
24 | Cl.O=C(NCCCCN1CCC(O)(c2ccc(Cl)cc2)CC1)c1ccc(Br)cc1 | 82% | 48% | 41%
25 | CN1CCN(Cc2cccc(-c3ccc4c(Nc5ccc(F)cc5Cl)ccnc4c3)c2)CC1 | 100% | 100% | 20%
26 | CCOC(=O)Cc1nc(C(=O)OCC)c(N)[nH]1.Cl | 94% | 24% | 2%
27 | CC1(C)CC(NC(=O)NC2CCN(Cc3ccccc3)CC2)CC(C)(CNC(=O)NC2CCN(Cc3ccccc3)CC2)C1 (stereo unspecified) | 93% | 2% | 10%
28 | O=C(Nc1ccc(Cl)cc1F)NC1CCN(CCCCCNC(=O)C2CC2c2ccc(Cl)c(Cl)c2)CC1 (stereo unspecified) | 100% | 27% | 46%
29 | COc1cccc(-c2[nH]c3ccccc3c2CN2CCC(c3c(C)cccc3C)CC2)c1 | 99% | 24% | 32%
30 | Cc1cc(N(C)C2CCN(CC3CCCCC3)C2)nc(Nc2ccc(Br)cc2)n1 (stereo unspecified) | 98% | 38% | 14%
31 | O=C(NC1CCN(Cc2ccccc2)CC1)c1cccc(-c2cc3cc(Cl)c(Cl)cc3[nH]2)c1.O=C(O)C(F)(F)F | 100% | 86% | 15%
32 | CC(C)(C)CC(C)(C)c1ccc(O)c(CNC2CCCCC2)c1.Cl | 98% | 99% | 92%
33 | O=C(Nc1ccc(-c2csc(-c3nc4ccccc4[nH]3)c2)cc1)Nc1ccsc1 | 100% | 17% | 50%
34 | COCCNCc1ncsc1-c1ccc2c(Nc3cc(O)c(Cl)cc3F)ccnc2c1 | 100% | 92% | 0%
35 | Clc1ccc(-c2cc3c(NCc4ccncc4)nccc3s2)cc1 | 98% | 8% | 26%
36 | Br.COc1cc(CCON2C(N)=NC(N)=NC2(C)C)cc(OC)c1OC | 93% | 95% | 59%
37 | Oc1c(Cl)cc(Nc2nccc(Nc3ccc(Oc4ccccc4)cc3)n2)cc1Cl | 99% | 26% | 8%
38 | O=C1Nc2ccc3ncccc3c2/C1=C/Nc1ccc(Cn2ccnc2)cc1 | 100% | 85% | 33%
39 | CCCN1CCN(c2ccc(NS(=O)(=O)c3ccc(C(=O)Nc4ccc(Cl)cc4)cc3)cc2)CC1.O=C(O)C(F)(F)F | 100% | 50% | 4%
40 | CC(C)(C)CC(C)(C)c1ccc(O)c(C(=O)Nc2cccc([N+](=O)[O-])c2)c1 | 95% | 97% | 49%
41 | COc1ccc(C(=O)N2CCC3(CC2)C(=O)N(CC(=O)NC2CCCCC2)CN3c2ccccc2)c(OC)c1 | 100% | 99% | 4%
42 | CCOC(=O)c1ccc(NC(=O)Nc2ccc(Cn3ncc(N4CCCNCC4)c(Cl)c3=O)cc2)cc1.O=C(O)C(F)(F)F | 88% | 58% | 2%

Row | Compound | Inhibition (Plasmodium falciparum [1]) | Inhibition (Plasmodium falciparum [2]) | Inhibition (HepG2)
43 | CCc1nn2c(Nc3ccncc3)cc(C)nc2c1-c1ccccc1 | 100% | 98% | 4%
44 | Cc1nc(C)c(CC(=O)Nc2cccc(-c3cccc(-c4nc5cc(C(F)(F)F)ccc5[nH]4)c3)c2)s1 | 95% | 30% | 49%
45 | O=C(Nc1cccc(CN2CCCN(Cc3ccsc3)CC2)c1)c1cc2ccccc2s1.O=C(O)C(F)(F)F | 96% | 29% | 25%
46 | CC(C)NCc1ccc(-c2ccc(CN3CCCC(c4ccccc4)C3)cc2)c(C(=O)NCC2CCCCC2)c1.O=C(O)C(F)(F)F (stereo unspecified) | 97% | 53% | 79%
47 | CC(C)N1CCN(c2ccc(OCCCN3CCN(c4cccc(Cl)c4Cl)CC3)c(C(F)(F)F)c2)CC1 | 94% | 37% | 79%
48 | CN1CCN(c2ccnc3ccc(NC(=O)Nc4ccccc4Br)cc23)CC1.Cl | 100% | 95% | 4%
49 | COc1ccc(CN2CCC(NCc3ccc(C(F)(F)F)cc3)CC2)cc1.O=C(O)C(F)(F)F | 97% | 0% | 37%
50 | CN1CCCC(CN2CCN(Cc3ccc(-c4cccc(-c5nc6ccccc6[nH]5)c4)cc3)CC2)C1.O=C(O)C(F)(F)F (stereo unspecified) | 100% | 100% | 57%
51 | Cc1ccc(C)c(Cn2c(N3CCC(C(=O)NCc4cccs4)CC3)nc3ccccc32)c1 | 89% | 73% | 0%
52 | Cc1cc(NCc2ccccc2)nc2cc(O)ccc12 | 98% | 80% | 0%
53 | Br.CCCN(CCCCCCN(CCC)CCc1ccc(O)c(O)c1)CCc1ccc(O)cc1 | 90% | 5% | 0%
54 | CC(C)[C@H](NC(=O)c1ccc(O)c(-c2ccc(Cl)c(Cl)c2)c1)C(=O)NC1CCCCCC1 | 99% | 99% | 0%
55 | CCC(CC(NCCCCNC(=O)c1ccc(NC(=O)c2ccc(Cl)cc2)cc1)c1ccccc1)c1ccccc1OC (stereo unspecified) | 100% and 89% | 56% and 76% | 23% and 10%
56 | Cl.Oc1ccc2ccccc2c1CNCCC1CCCCC1 | 99% | 99% | 16%
57 | COc1cc(NC(=O)c2cccs2)c(OC)cc1NC(=O)Nc1cccc(Cl)c1 | 83% | 10% | 5%
58 | CCCOc1c(CCNCCCCNCCc2ccc3ccccc3c2OCCC)ccc2ccccc12.CS(=O)(=O)O | 100% | 78% | 100%
59 | FC(F)(F)c1ccc2[nH]c(-c3cccc(-c4cccc(CNCC5CCCO5)c4)c3)nc2c1.O=C(O)C(F)(F)F (stereo unspecified) | 100% | 96% | 23%
60 | O=C(Nc1ccc(Cn2ncc(N3CCCNCC3)c(Cl)c2=O)cc1)Nc1ccc(SC(F)(F)F)cc1.O=C(O)C(F)(F)F | 93% | 68% | 9%
61 | Cn1cncc1C(=O)Nc1cccc(-c2cccc(-c3nc4cc(F)ccc4[nH]3)c2)c1 | 100% | 45% | 16%
62 | CS(=O)(=O)CCNCc1cc(-c2cc3ncnc(Nc4ccc(OCc5cccc(F)c5)c(Cl)c4)c3s2)cs1 | 99% | 48% | 8%
